Consider 27 compounds from PubChem BioAssay (EPA / NIEHS).

The source made the active and inactive calls. The calls were made as follows: active = hit-call score of the fitted dose curve at least 0.9, where 1 is the maximum; inactive = score below 0.9.

This assay is described as follows: CCTE_Shafer_MEA_acute_network_burst_percentage: CCTE's Neural Acute Assay for Percentage of Network Bursts, Shafer Lab (AID 2284022).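 Also: curves fitted for loss so actives lower network burst percentage.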 Here is the method: CCTE_Shafer_MEA_acute assay is conducted using Axion Biosystems 48 well microelectrode array (MEA) plates and Maestro recording system. Each well of the MEA plate contains a grid of 16 microelectrodes embedded in the culture surface. Electrically active cells, such as neurons, can be cultured over the electrodes, and electrical activity in these cells can be recorded extracellularly. The spontaneous firing of neurons is captured from each electrode on a microsecond timescale providing both temporally and spatially precise data. […] The CCTE_Shafer_MEA_acute assay uses primary cultures of rat cortical neurons. As these cultures mature over time, neural networks develop functional activity and form cohesive networks in which electrical activity can be highly coordinated. Baseline 40-minute recordings are made on days post-plating 13 or 15, followed by a secondary 40-minute recording after chemical exposure.CCTE_Shafer_MEA_acute_network_burst_percentage is a component of the CCTE_Shafer_MEA_acute assay. It measures the percent of spikes (action potential firings) in network bursts (temporally-clustered groups of spikes across multiple electrodes) as the number of spikes occuring in network bursts divided by the total number of spikes during a recording in a microelectrode array (MEA) using Axion Biosystems Maestro 768 channel amplifier with the AxIS adaptive spike detector. The recordings before and after chemical treatment are used to calculate a percent change in the network burst percentage in each well.Data from the assay component CCTE_Shafer_MEA_acute_network_burst_percentage was analyzed into 1 assay endpoint. This assay endpoint, CCTE_Shafer_MEA_acute_network_burst_percentage, was analyzed in the negative analysis fitting direction relative to DMSO as the negative control and baseline of activity. Using a type of functional reporter, gain or loss-of-signal activity can be used to understand electrical activity.
Spontaneous activity in the cortical cultures was recorded using an Axion Biosystems Maestro 768 channel amplifier and Axion Integrated Studios (AxIS) v1.8 (or later) software. The amplifier recorded from all channels simultaneously (gain = 1200 x; sampling rate = 12.5 kHz/channel): raw signals were filtered with a Butterworth band-pass filter (300-5000 Hz), which filters out slower local field potentials leaving only fast potentials, i.e., "spikes", arising from extracellular currents associated with action potentials (Pine 2006; Wheeler and Nam 2011). On-line spike detection of filtered signals was conducted with the AxIS adaptive spike detector, using a threshold of 8x the root mean squared (rms) noise on each channel. Any electrodes with rms noise levels greater than 5 uV were grounded (e.g., no data were recorded). Once grounded, an electrode was grounded for the duration of the experiment. All recordings were conducted at 37 C. Wells were deemed usable if on the day of the exposure >/= 10 electrodes were active (defined as >/= 5 spikes/min). On DIV 13 or 15, a minimum of three wells from one cortical culture preparation were treated with each compound (0.03-40 uM). Prior to recording baseline activity, each mwMEA plate was placed in the Maestro at 37 C and allowed to sit for 20 min while firing rates stabilized. Baseline activity (40 min) was recorded before the addition of each compound. An additional 40 min of spontaneous activity was recorded in the presence of each compound. Changes in network parameters relative to baseline were assessed following compound treatment.
`CC(=O)C(C)=CC1C(C)=CCCC1(C)C` (configuration not stated): the call was inactive.

Regarding `COc1ccc(S(=O)(=O)N2C(=O)[C@@](c3ccccc3OC)(N3C[C@H](O)C[C@H]3C(=O)N(C)C)c3cc(Cl)ccc32)c(OC)c1`, the call was inactive.

Take `CN1CCCC1=O`: the compound was called inactive.

With `Cc1ccc2ncccc2c1`, the outcome was inactive.

Take `NS(=O)(=O)c1cc2c(cc1Cl)NCNS2(=O)=O`: the call was inactive.

On to `CCOC(=O)C(C)(C)Oc1ccc(Cl)cc1`, for which the compound was called inactive.

Turning to `Cc1ccc(C)c(O)c1C`, the outcome was inactive.

Consider `CCCCCCCCCCCCCCCCCC(=O)O`, for which the result was inactive.

For `COc1ccc2c(c1)c(CC(=O)O)c(C)n2C(=O)c1ccc(Cl)cc1`, the call was inactive.

Take `CC(C)(C)c1cc(O)c(C(C)(C)C)cc1O`: the outcome was inactive.

`O=C(O)CCCCC(=O)O`: the compound was called inactive.

Take `CC(=O)Oc1ccccc1C(=O)O`: the result was inactive.

Take `NCC1(Cc2noc(=O)[nH]2)CCCCC1`: the compound was classed as inactive.

As a reminder, the AC50 is the concentration at which the activity in the assay is half-maximal. On to `CN[C@H]1CC[C@@H](c2ccc(Cl)c(Cl)c2)c2ccc(S(N)(=O)=O)cc21`, for which the half-maximal activity concentration (AC50) is 31 µM (active).

With `Nc1nc(N)c2nc(CNc3ccc(C(=O)N[C@@H](CCC(=O)O)C(=O)O)cc3)cnc2n1`, the result was inactive.

Turning to `C=CCc1ccc(O)c(OC)c1`, the concentration at half-maximal activity (AC50) was 31.1 µM (active).

Consider `CNCc1cc(F)ccc1Oc1ccc(Cl)c(Cl)c1`, for which the compound was classed as inactive.

For `Nc1ccc2c(c1)C(=O)c1ccccc1C2=O`, the compound was called inactive.

Regarding `FC(F)(F)C(F)(F)C(F)(F)C(F)(F)C(F)(F)C(F)(F)CCI`, the compound was classed as inactive.

With `CCCc1cc(=O)[nH]c(=S)[nH]1`, the call was inactive.

With `c1cc(-c2ccncc2)ccn1`, the compound was called inactive.

On to `Clc1cc(Cl)c(Cl)cc1Cl`, for which the outcome was inactive.

In the case of `Cc1ccc(C(C)C)c(O)c1`, the result was inactive.

Take `CCCCCCCCCCO`: the outcome was inactive.

In the case of `Nc1ccccc1N`, the outcome was inactive.

Regarding `C=CCOC(=O)c1ccccc1C(=O)OCC=C`, the call was inactive.

Take `C[Si]1(C)O[Si](C)(C)O[Si](C)(C)O[Si](C)(C)O1`: the call was inactive.
